Results on 25 compounds are retold here after PubChem BioAssay (NCATS).

Records with an inconclusive call do not appear. Active and inactive are the calls of the source. The call rests on the fitted dose curve; in most records, active means well fitted curve in the direction sought with a large enough effect; inconclusive means small, poorly fitted or top-dose-only effect, or another doubt; inactive means no such curve, though single readings can be large; an effect the other way counts as inactive or inconclusive.

For experiment [1], the target named is Beta-2 adrenergic receptor (Homo sapiens) (UniProt P07550). Nature of the experiment: qHTS validation assay of beta-arrestin-biased ligands of beta2-adrenergic receptor (AID 485366). In outline: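 Tango cells (recombinant beta2-AR with recombinant beta-arrestin; recruitment releases tTA driving luciferase) were treated with compounds titrated up to 46 microM for 18 hr at 37 degrees C. Luminescence gave %Activity, and concentration-response curves were curve-classified.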
Beta-2 adrenergic receptor (Homo sapiens), sequence (P07550 whole entry, looked up): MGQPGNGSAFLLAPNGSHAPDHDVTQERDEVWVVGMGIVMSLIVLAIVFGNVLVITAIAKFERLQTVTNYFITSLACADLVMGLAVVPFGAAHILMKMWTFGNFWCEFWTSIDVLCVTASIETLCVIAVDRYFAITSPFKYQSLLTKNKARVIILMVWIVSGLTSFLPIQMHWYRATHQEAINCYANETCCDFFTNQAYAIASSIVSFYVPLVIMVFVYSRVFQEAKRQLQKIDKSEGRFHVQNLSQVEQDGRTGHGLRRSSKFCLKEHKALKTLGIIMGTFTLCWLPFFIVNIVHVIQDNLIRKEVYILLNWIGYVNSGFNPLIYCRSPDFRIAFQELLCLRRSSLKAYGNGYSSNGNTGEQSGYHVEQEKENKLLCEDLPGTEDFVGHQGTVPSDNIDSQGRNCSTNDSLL
(In qHTS, concentration-response curves come from the screen itself.)

The nature of experiment [2]: Quantitative high throughput screen for delayed death inhibitors of the malarial parasite plastid, 96 hour incubation (AID 488745). Further: nearly all actives have a fitted effect of over 70% in size. Further: potency means the concentration at half of the fitted maximal effect. A digest of the protocol: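 P. falciparum carrying an integrated firefly luciferase reporter, grown in erythrocytes (2% hematocrit, 0.1% parasitemia final) in RPMI 1640/0.5% Albumax, was exposed to compound for 96 h (two generations) at 37 C, 5% CO2. Luminescence decrease indicated growth inhibition.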

A short description of experiment [3]: Quantitative high throughput screen for delayed death inhibitors of the malarial parasite plastid, 48 hour incubation (AID 488752). Further: nearly all actives have a fitted effect of over 65% in size. Further: potency means the concentration at half of the fitted maximal effect. In outline: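 Erythrocytes infected with P. falciparum carrying an integrated firefly luciferase reporter (2% hematocrit, 0.1% parasitemia final) were exposed to compounds in RPMI 1640/0.5% Albumax for 48 h at 37 C, 5% CO2. Growth inhibition was scored as reduced luminescence.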

For experiment [4], the target named is Thioredoxin reductase 1, cytoplasmic (Rattus norvegicus) (UniProt O89049). Nature of the experiment: qHTS Assay for Substrates of Mammalian Selenoprotein Thioredoxin Reductase 1 (TrxR1) (AID 488772).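 Further: NADPH fluorescence in the first read after selenite addition and not the 8 min delta; series mostly up to about 57 µM; a drop in NADPH fluorescence below the no-compound background marks a TrxR1 substrate.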 In outline: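 Quantitative HTS in Tris-HCl buffer at pH 7.5 with EDTA and Tween-20, using rat TrxR1, 400 uM NADPH and 400 uM selenite (final). A fall in initial NADPH fluorescence relative to background marked substrate behaviour.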
Thioredoxin reductase 1, cytoplasmic (Rattus norvegicus), sequence (O89049 whole entry, looked up): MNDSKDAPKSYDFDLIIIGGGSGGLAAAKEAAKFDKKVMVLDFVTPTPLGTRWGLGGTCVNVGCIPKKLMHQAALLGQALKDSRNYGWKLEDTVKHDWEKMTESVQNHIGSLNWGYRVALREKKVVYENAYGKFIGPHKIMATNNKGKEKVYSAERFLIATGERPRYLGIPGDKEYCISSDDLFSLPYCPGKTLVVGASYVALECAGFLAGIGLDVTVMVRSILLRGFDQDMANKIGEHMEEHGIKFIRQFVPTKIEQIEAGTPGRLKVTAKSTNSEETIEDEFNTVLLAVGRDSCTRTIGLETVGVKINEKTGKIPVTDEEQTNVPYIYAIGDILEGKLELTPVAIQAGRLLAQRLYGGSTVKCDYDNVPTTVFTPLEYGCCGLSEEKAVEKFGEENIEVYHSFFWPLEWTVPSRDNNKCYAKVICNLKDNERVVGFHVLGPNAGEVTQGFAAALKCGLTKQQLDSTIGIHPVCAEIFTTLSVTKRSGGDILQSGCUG

The target is the same in experiment [5]. Nature of the experiment: qHTS Assay for Inhibitors of Mammalian Selenoprotein Thioredoxin Reductase 1 (TrxR1) (AID 488773). Further: nearly all actives have a fitted effect of over 40% in size. Further: potency means the concentration at half of the fitted maximal effect. The following applies: Potency: inhibition. A digest of the protocol:
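Steps: enzyme (90 nM) plus NADPH (400 uM final), 5 min at ~22 deg C; compound added, 15 min; selenite (400 uM final) added; fluorescence followed for 8 min. Concentration-response curves derived from the normalized delta values.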

Experiment [6] deals with Flap endonuclease 1 (Homo sapiens) (UniProt P39748). Put plainly: qHTS Validation Assay for the Inhibitors of Human Flap endonuclease 1 (FEN1) (AID 488816). Further: potency means the concentration at half of the fitted maximal effect. In outline: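 FEN1, dispensed as a 10 nM reagent, was preincubated with pin-transferred compounds for 15 min at room temperature before substrate was added (50 nM final). Plates were read at 0 and 15 min, and a four-parameter Hill equation was fitted to the concentration-response data.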
Flap endonuclease 1 (Homo sapiens), sequence (P39748 whole entry, looked up): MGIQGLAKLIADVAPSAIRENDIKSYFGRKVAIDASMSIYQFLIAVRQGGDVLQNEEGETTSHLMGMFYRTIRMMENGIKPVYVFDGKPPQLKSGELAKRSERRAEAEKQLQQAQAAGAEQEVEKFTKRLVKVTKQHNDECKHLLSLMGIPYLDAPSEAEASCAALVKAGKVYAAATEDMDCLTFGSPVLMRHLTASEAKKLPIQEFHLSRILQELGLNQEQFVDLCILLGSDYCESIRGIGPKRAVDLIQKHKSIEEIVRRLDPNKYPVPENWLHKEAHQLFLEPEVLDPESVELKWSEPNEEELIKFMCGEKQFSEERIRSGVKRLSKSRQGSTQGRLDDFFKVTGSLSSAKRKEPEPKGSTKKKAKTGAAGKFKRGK

Experiment [7] deals with M-phase phosphoprotein 8 (Homo sapiens) (UniProt Q99549). Put plainly: qHTS Validation Assay for Inhibitors for MPP8 Chromodomain Interactions with Methylated Histone Tails (AID 488949). Further: nearly all actives have a fitted effect of over 55% in size. Further: potency means the concentration at half of the fitted maximal effect. A digest of the protocol: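 MPP8 (50 nM) was preincubated with biotinylated H3(1-18)K9me3 peptide (50 nM) in PBS pH 7.4, 0.01% Tween-20 for 30 min at room temperature, then with compounds for 30 min; binding was detected by AlphaScreen.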
M-phase phosphoprotein 8 (Homo sapiens), sequence (Q99549 whole entry, looked up): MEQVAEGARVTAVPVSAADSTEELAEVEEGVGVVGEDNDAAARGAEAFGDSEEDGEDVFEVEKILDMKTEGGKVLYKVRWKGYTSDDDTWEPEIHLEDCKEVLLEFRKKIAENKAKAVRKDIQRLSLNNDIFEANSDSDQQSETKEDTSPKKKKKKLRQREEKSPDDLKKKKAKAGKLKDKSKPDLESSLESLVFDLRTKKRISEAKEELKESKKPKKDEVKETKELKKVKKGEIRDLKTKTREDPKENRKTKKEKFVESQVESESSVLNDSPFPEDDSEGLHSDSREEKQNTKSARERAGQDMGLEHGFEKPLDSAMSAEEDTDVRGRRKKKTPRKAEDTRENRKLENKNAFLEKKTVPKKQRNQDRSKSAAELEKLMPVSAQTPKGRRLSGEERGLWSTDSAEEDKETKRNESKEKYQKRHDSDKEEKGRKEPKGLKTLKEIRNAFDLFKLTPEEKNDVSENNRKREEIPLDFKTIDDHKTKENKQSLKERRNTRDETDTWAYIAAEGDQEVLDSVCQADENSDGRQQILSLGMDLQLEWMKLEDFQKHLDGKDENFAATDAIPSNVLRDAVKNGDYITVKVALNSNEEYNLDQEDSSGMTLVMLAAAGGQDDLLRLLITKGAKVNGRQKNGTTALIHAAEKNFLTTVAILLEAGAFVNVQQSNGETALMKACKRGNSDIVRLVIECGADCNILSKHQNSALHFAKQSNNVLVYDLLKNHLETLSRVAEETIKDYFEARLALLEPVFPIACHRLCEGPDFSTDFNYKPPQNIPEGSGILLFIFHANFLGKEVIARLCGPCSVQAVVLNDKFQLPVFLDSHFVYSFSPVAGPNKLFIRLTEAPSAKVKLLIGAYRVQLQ

Experiment [8] addresses Chromobox protein homolog 1 (Homo sapiens) (UniProt P83916). Put plainly: qHTS Validation Assay for Inhibitors of HP1-beta Chromodomain Interactions with Methylated Histone Tails (AID 488953). Further: nearly all actives have a fitted effect of over 50% in size. Further: potency means the concentration at half of the fitted maximal effect. In outline: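 HP1-beta (50 nM) was preincubated 30 min at room temperature with biotinylated H3(1-18)K9me3 peptide (50 nM) in PBS pH 7.4, 0.01% Tween-20, then with compounds 30 min. AlphaScreen signal was read after streptavidin donor/nickel chelate acceptor beads (10 ug/mL final).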

Experiment [9] concerns the target Methanococcus maripaludis chaperonin (MmCpn) (UniProt Q6LX38). Nature of the experiment: High-Throughput Screening for Modulators of Cytosolic Chaperonin Activity: MmCpn Primary Screen (AID 488978).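 Further: 50 nM MmCpn enzyme hydrolysing 30 µM ATP at 37 °C.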 In outline: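 MmCpn (50 nM final) was preincubated with compound 5 min at RT, then 30 uM ATP (final) was added and the reaction ran 10 min at 37C. ADP produced was detected by Transcreener HTRF (ex 320 nm; em 590/665 nm).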

Methanococcus maripaludis chaperonin (MmCpn), sequence (Q6LX38 1-543): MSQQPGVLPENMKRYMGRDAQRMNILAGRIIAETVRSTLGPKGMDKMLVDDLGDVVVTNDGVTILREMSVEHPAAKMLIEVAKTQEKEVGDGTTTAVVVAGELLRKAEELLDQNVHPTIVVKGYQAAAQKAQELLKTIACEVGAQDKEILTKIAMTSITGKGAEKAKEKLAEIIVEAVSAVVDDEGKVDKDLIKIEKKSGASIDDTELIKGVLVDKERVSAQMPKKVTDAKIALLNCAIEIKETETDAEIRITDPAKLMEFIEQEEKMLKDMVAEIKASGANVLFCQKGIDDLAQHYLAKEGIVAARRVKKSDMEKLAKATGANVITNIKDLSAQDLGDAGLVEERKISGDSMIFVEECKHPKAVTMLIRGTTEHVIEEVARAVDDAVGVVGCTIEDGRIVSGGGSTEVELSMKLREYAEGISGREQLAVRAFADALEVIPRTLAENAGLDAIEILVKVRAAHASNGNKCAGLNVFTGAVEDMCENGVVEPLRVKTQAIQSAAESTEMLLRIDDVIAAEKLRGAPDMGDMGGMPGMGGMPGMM
Chromobox protein homolog 1 (Homo sapiens), sequence (P83916 whole entry, looked up): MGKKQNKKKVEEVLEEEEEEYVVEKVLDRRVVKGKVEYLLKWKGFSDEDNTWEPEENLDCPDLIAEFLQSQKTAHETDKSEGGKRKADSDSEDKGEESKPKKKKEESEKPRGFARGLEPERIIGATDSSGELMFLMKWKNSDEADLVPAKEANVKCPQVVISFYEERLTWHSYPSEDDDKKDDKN

For the compound `c1ccc(C2CN3CCSC3=N2)cc1` (stereo not given), the compound was classed as inactive in experiment [1], in [4] and in experiment [9]. Further, the Potency entry in [2], in [3], in experiment [5], in experiment [6], in experiment [7] and in experiment [8] was “inactive” throughout.
As to `O=c1cc(-c2ccccc2)[nH]c2nc(Cl)ccc12`, the compound was classed as inactive in experiment [1], in experiment [4] and in [9]. The Potency entry in [2], in experiment [3], in experiment [5], in [6], in experiment [7] and in [8] was “inactive” throughout.
For `Nc1ncnc2c1ncn2C1CCCO1` (stereo not given), the compound was called inactive in experiment [1], in experiment [4] and in experiment [9]. Also, the Potency result in experiment [2], in experiment [3], in [5], in [6] and in [7] was “inactive” in each case. In addition, the Potency in [8] is 0.006 µM (active).
For the compound `O=C(O)C1CCCNC1` (stereo not given), the compound was classed as inactive in [1], in [4] and in experiment [9]. Also, the Potency result in experiment [2], in [3], in experiment [5], in experiment [6], in experiment [7] and in [8] was “inactive” in each case.
For `Cc1nc2c(OCc3ccccc3)cccn2c1CC#N`, the compound was classed as inactive in experiment [1], in experiment [4] and in experiment [9]. The Potency entry in experiment [2], in [3], in [5], in [6], in [7] and in experiment [8] was “inactive” throughout.
With `O=[N+]([O-])c1cccc2c(Br)[nH]nc12`, the result in [1], in experiment [4] and in experiment [9] was inactive. For the same compound, the Potency result in experiment [2], in [3], in experiment [5], in [6], in experiment [7] and in experiment [8] was “inactive” in each case.
Regarding `CCCCCCCCCC[Si](C)(C)CCC(=O)NC(Cc1ccc(C)cc1)c1ccccc1` (stereo not given), the compound was classed as inactive in [1], in [4] and in [9]. The Potency result in [2], in experiment [3], in experiment [5], in [6], in experiment [7] and in experiment [8] was “inactive” throughout.
`NC1(C(=O)O)CCc2cc(C(=O)O)ccc21` (stereo not given): the result in [1], in experiment [4] and in experiment [9] was inactive. Also, the Potency entry in [2], in [3], in experiment [6], in experiment [7] and in experiment [8] was “inactive” each time. Further, the Potency in experiment [5] is 16.8 µM (active).
Turning to `CCCCCCCCCCCCCCCCCCOC[C@H](COP(=O)([O-])OCC[N+](C)(C)C)OC`, the compound was called inactive in experiment [1] and in experiment [9]. The Potency result in [2], in experiment [3], in experiment [5], in [6], in experiment [7] and in experiment [8] was “inactive” each time.
With `NC1(C(=O)O)CC1`, the compound was called inactive in experiment [1], in experiment [4] and in experiment [9]. Moreover, the Potency entry in experiment [2], in experiment [3], in experiment [6], in experiment [7] and in experiment [8] was “inactive” each time.
On to `COc1cccc(OC)c1OCCNCC1CSc2ccccc2O1` (stereo not given), for which the call in experiment [1], in experiment [4] and in experiment [9] was inactive. Also, the Potency result in [2], in experiment [3], in experiment [5], in [7] and in experiment [8] was “inactive” in each case.
With `CCOC(=O)C12CC1/C(=N/O)c1ccccc1O2` (stereo not given), the compound was called inactive in experiment [1], in [4] and in experiment [9]. Besides, the Potency entry in experiment [2], in [3], in [7] and in experiment [8] was “inactive” in each case.
Take `Cc1nc(N=Nc2ccc(C(=O)O)cc2)c(COP(=O)(O)O)c(C=O)c1O`: the call in [1], in experiment [4] and in experiment [9] was inactive. Further, the Potency result in [2], in experiment [3], in experiment [6] and in [7] was “inactive” in each case. Further, the Potency in experiment [8] is 50.1 µM (active).
For `Oc1cc(O)c2c(c1)O[C@H](c1ccc(O)c(O)c1)[C@@H](O)C2`, the result in experiment [1], in [4] and in [9] was inactive. The Potency result in [2], in experiment [3], in experiment [5], in [7] and in experiment [8] was “inactive” in each case. Besides, the Potency in experiment [6] is 4.74 µM (active).
Consider `COc1ccc(NC(=O)c2ccc(-c3ccc(-c4noc(C)n4)cc3C)cc2)cc1N1CCN(C)CC1`, for which the call in [1], in experiment [4] and in experiment [9] was inactive. In addition, the Potency in experiment [2] is 4.65 µM (active); in experiment [3], 3.7 µM (active); in [7], 15.8 µM (active); in experiment [8], 31.6 µM (active). For the same compound, in experiment [6], the Potency entry is “inactive”.
On to `CNc1cc(NS(=O)(=O)c2ccc(N)cc2)nc(NC)n1`, for which the compound was classed as inactive in experiment [1], in experiment [4] and in [9]. Moreover, the Potency entry in experiment [2], in experiment [3], in [6] and in experiment [7] was “inactive” in each case.
As for `O=C(O)Cc1ccc(O)c(O)c1`, the result in experiment [1], in experiment [4] and in [9] was inactive. Besides, the Potency result in experiment [2], in experiment [3], in [7] and in [8] was “inactive” throughout.
`COc1cc(N)c(Cl)cc1C(=O)OCCN1CCCCC1`: the outcome in [1], in [4] and in experiment [9] was inactive. Also, the Potency entry in experiment [2], in [3], in [5] and in experiment [7] was “inactive” in each case. In addition, the Potency in [8] is 0.006 µM (active).
For the compound `NCCS(=O)O`, the outcome in [1], in [4] and in experiment [9] was inactive. In addition, the Potency entry in experiment [2], in [3], in experiment [5], in experiment [6] and in [7] was “inactive” each time.
As to `NC(N)=NC(N)=Nc1ccccc1`, the result in [1], in [4] and in experiment [9] was inactive. The Potency entry in experiment [2], in experiment [3], in [5], in experiment [7] and in [8] was “inactive” throughout.
For `COC1(C2=NCCN2)COc2ccccc2O1` (stereo not given), the call in [1], in [4] and in experiment [9] was inactive. The Potency result in experiment [2], in [3], in [5], in experiment [6] and in experiment [7] was “inactive” throughout.
Consider `COc1ccc2c(c1)c(CC(=O)O)c(C)n2C(=O)c1ccccc1`, for which the compound was called inactive in [1], in experiment [4] and in experiment [9]. Further, the Potency result in experiment [2], in experiment [3], in experiment [6], in experiment [7] and in experiment [8] was “inactive” throughout.
Consider `NS(=O)(=O)c1cccc2c1c([N+](=O)[O-])cc1nc(O)c(O)nc12`, for which the compound was called inactive in experiment [1] and in experiment [9]. The Potency entry in experiment [2], in experiment [3], in experiment [5], in experiment [6] and in experiment [7] was “inactive” throughout.
As for `CC1CNCCN1S(=O)(=O)c1cccc2cnccc12` (stereo not given), the compound was classed as inactive in [1], in experiment [4] and in [9]. Further, the Potency entry in experiment [2], in experiment [3], in experiment [6], in [7] and in experiment [8] was “inactive” in each case.
As to `Cc1cccc(C2CN(C)CCc3c2cc(O)c(O)c3Cl)c1` (stereo not given), the outcome in experiment [1], in experiment [4] and in experiment [9] was inactive. In experiment [2], the Potency is 4.65 µM (active). The Potency result in experiment [3], in experiment [5], in [6] and in [7] was “inactive” each time.
